{"source": "PubChem BioAssay AID720647", "about": "(Broad Institute, 2013)", "note": "Screen size: about 380,000 compounds; about 1,300 (0.34%) were called active. The sample holds actives, similar compounds and a random draw of the others, so the mix is not that of the screen. Unmarked numbers belong to inactive results.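 The calls were made as follows: active = drop in luminescence signal, shown as inhibition above about 50% in the replicate tests (limit read from the data, passing the limit was not always enough); inconclusive = probably only some replicates passing the limit; inactive = the rest.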", "data": [{"test_system": "Drosophila bursicon receptor LGR2 (rickets)", "assay": "inhibitors of bursicon-induced LGR2 CRE-luciferase signal, primary screen, cell-based, HEK293, CRE-luciferase reporter, bursicon stimulation (AID 720647);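 also: agonist challenge used bursicon conditioned medium at about half maximal strength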", "conditions": "bursicon-stimulated, 4 h, at 9.99 µM, stronger effect = higher value", "values": [{"smiles": "C[C@]12CCC3C(CC[C@H]4C[C@@H](O)CC[C@]34C)C1C[C@@H](O)[C@H]2O", "note": "(stereo not given in full)", "inhibition": "21.8%"}, {"smiles": "O=C(Cc1ccncc1)N1CCCCN2[C@@H](CO)[C@H](c3ccc(C#CC4(O)CCCC4)cc3)[C@@H]2C1", "inhibition": "-0.939%"}, {"smiles": "COc1ccc2c(c1)[C@@]13CCCCC1[C@@H](C2)NCC3", "note": "(stereo not given in full)", "inhibition": "15.4%"}, {"smiles": "COc1cccc(-c2nc3ccc(N4CCN(C)CC4)cc3[nH]2)c1", "inhibition": "88.7% (active)"}, {"smiles": "C/C=C/c1ccc(C2[C@@H]3CN(Cc4cncnc4)C[C@H]2N3)cc1", "note": "(stereo not given in full)", "inhibition": "-8.19%"}, {"smiles": "COc1ccc(C#Cc2ccc([C@H]3[C@H](CO)N4CCCCN(C(=O)Cc5ccccc5)C[C@@H]34)cc2)cc1", "inhibition": "10.8%"}, {"smiles": "O=C(Cc1ccccc1)N1CCCCN2[C@H](CO)[C@H](c3ccc(C#Cc4ccccc4)cc3)[C@H]2C1", "inhibition": "0.501%"}, {"smiles": "O=C(Cc1ccccn1)N1CCCCN2[C@H](C1)[C@H](c1ccc(-c3ccccc3F)cc1)[C@@H]2CO", "inhibition": "20.2%"}, {"smiles": "CN1CCN(c2cc(N3CCNCC3)ccc2[N+](=O)[O-])CC1", "inhibition": "1.9%"}, {"smiles": "O=S(=O)(c1ccccc1)N1CCC2CCNC2C1", "note": "(stereo not given)", "inhibition": "8.51%"}, {"smiles": "Clc1ccc([C@@H]2CC3CCC2N3)cn1", "note": "(stereo not given in full)", "inhibition": "7.28%"}, {"smiles": "C[C@]12CC[C@H](O)C[C@H]1CC[C@@H]1C2CC[C@]2(C)[C@@H](C3=CC(=O)OC3)[C@@H](O)C[C@]12O", "note": "(stereo not given in full)", "inhibition": "75.1% (active)"}, {"smiles": "O=C(Cc1ccccn1)N1CCCCN2[C@@H](CO)[C@@H](c3ccc(C#Cc4ccccc4)cc3)[C@@H]2C1", "inhibition": "-13.4%"}, {"smiles": "CCOc1ccc(-c2cc(C)[n+](CCN(CC)CC)c(-c3ccc(OCC)cc3)c2)cc1", "inhibition": "60.4% (active)"}, {"smiles": "COC1C(O)C(C)OC(OC2CCC3(C=O)C(CCC4C3CCC3(C)C(C5=CC(=O)OC5)CCC43O)C2)C1O", "note": "(stereo not given)", "inhibition": "83.8% (active)"}, {"smiles": "Cc1cc(N2CCNC[C@@H]2C)ccc1N1CC[C@H](O)C1", "inhibition": "-14.4%"}, {"smiles": "COC(=O)[C@@H]1[C@@H](CO)[C@@H]2Cn3c(ccc(-c4ccc(F)cc4)c3=O)[C@H]1N2C(C)=O", "inhibition": "-7.85%"}, {"smiles": "CS(=O)(=O)N1CCC2CCNC2C1", "note": "(stereo not given)", "inhibition": "-1.04%"}, {"smiles": "CCC(C)NC1(c2ccccc2)CCCCC1", "note": "(stereo not given)", "inhibition": "-0.048%"}, {"smiles": "CCC(C)(O)C(=O)OC1C(=O)OC2CC3C(C)=CC(=O)C(O)C3(C)C3C4(O)OCC23C1C(C)C4O", "note": "(stereo not given)", "inhibition": "101% (active)"}, {"smiles": "C[C@]12CCC3C(CC[C@H]4C[C@@H](O)CC[C@]34C)C1CC[C@@H]2O", "note": "(stereo not given in full)", "inhibition": "4.33%"}, {"smiles": "COC(=O)[C@@H]1[C@@H](CO)[C@@H]2Cn3c(ccc(-c4cccc(C(=O)N(C)C)c4)c3=O)[C@H]1N2C(=O)NC(C)C", "inhibition": "31.6%"}, {"smiles": "COc1cccc(-c2ccc([C@H]3[C@H]4CN(C(=O)Cc5ccncc5)CCCCN4[C@H]3CO)cc2)c1", "inhibition": "-6.52%"}, {"smiles": "CCN(CC)C(=O)[C@@H]1C=C2c3cccc4[nH]c(Br)c(c34)C[C@H]2N(C)C1", "inhibition": "9.95%"}, {"smiles": "COC(=O)[C@H]1[C@H](CO)[C@H]2Cn3c(cccc3=O)[C@H]2N1CC1CC1", "inhibition": "26.9%"}]}]}
